The campaign covered roughly 330,000 compounds. About 1,400 (0.42%) were called active. This excerpt belongs to a sample that is enriched for actives. Unmarked numbers belong to inactive results.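 How the source made its calls: active means inhibition above its plate's threshold, mean inhibition of all tested compounds on the plate plus 3 SD (cut at about 37% in these data); inactive means the rest.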

In this assay the target is Orexin/Hypocretin receptor type 1 (Homo sapiens) (UniProt O43613). Briefly: OX1R (HCRTR1) antagonists, primary screen, fluorescence, CHO/OX1R cells, Fluo-8 calcium, orexin A (AID 434989).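 Further: 0% = orexin A challenge wells and 100% = SB-334867-A antagonist wells.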 Conditions: Fluo-8 calcium fluorescence, at 5 µM, stronger effect = higher value.
Orexin/Hypocretin receptor type 1 (Homo sapiens), sequence (O43613 whole entry, looked up): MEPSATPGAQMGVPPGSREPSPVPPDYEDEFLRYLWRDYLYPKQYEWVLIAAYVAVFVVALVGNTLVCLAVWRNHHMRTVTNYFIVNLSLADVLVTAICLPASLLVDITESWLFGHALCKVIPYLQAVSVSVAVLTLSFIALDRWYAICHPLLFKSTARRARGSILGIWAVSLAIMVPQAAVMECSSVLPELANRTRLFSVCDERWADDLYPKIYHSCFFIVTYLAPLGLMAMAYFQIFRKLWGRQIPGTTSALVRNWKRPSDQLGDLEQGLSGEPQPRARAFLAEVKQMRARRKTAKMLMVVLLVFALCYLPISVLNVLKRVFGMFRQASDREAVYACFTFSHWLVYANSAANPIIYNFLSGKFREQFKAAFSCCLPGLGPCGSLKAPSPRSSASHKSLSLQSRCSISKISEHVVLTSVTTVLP
For `CCCc1nc2c(c(=O)c3ccccc3n2C)c(=O)n1-c1cc(C)cc(C)c1`, the inhibition was -30.9%.

In the case of `Cc1ccc(-n2[nH]c(C)c(/C=N/NC(=O)c3cccc([N+](=O)[O-])c3)c2=O)cc1C`, the inhibition is 7.53%. On to `COCCn1c(C)cc(C(=O)CN2c3cccc4cccc(c34)S2(=O)=O)c1C`, for which the inhibition was -15.1%.

Take `CN[C@H](C(=O)NC[C@H]1O[C@@H](n2cnc3c(N)ncnc32)[C@H](O)[C@@H]1O)[C@@H](C)OCc1ccccc1`: the inhibition was -13.1%. As to `O=C(CN1C(=O)NC2(CCOc3ccccc32)C1=O)Nc1cccc([N+](=O)[O-])c1` (stereo not given), the inhibition was -4.96%. Turning to `Cc1ccccc1OCC(=O)Nc1ccc2c(c1)ncn2C`, the inhibition is -11.8%. In the case of `Cc1cccn2c(=O)c(/C=C3\SC(=S)N(CC(C)C)C3=O)c(NCCCOC(C)C)nc12`, the inhibition was -8.49%. As to `N#Cc1nc(-c2cccc3ccccc23)oc1N`, the inhibition is 56% (active). Regarding `CCCCNS(=O)(=O)CCNCc1ccccc1OC`, the inhibition is -14.5%. In the case of `C/C(N)=C(/C#N)C(=O)COC(=O)c1cc(-c2ccc(C)cc2)nc2ccccc12`, the inhibition was 47.2% (active). Turning to `CC(C)(C)OC(=O)C[C@@H]1C/C=C\C[C@@H](CC(=O)N[C@H](CO)Cc2ccccc2)C(=O)NCCOC1=O`, the inhibition is 2.53%. For the compound `CC(=O)Nc1ccc(NC(=O)COC(=O)C2CCC(C(C)(C)C)CC2)cc1` (stereo not given), the inhibition was -1.79%.

Turning to `O=C1/C(=C\c2ccsc2)NC(=S)N1c1ccccc1`, the inhibition was -19.5%.

Consider `COc1cccc(C(=O)NNC(=O)c2cccc(F)c2)c1`, for which the inhibition is -14.5%. For the compound `Cc1ccc(O)c(NC(=O)COc2cc(C)ccc2C)c1`, the inhibition is 2.38%.

Consider `O=C(CCCOc1ccccc1)NNC(=O)c1ccc(Cl)cc1`, for which the inhibition was -15.2%.

Take `CCOC(=O)C1=CN(Cc2ccc(Br)cc2)S(=O)(=O)N(C)C1C` (stereo not given): the inhibition was -12.4%.

Turning to `CCCc1nc2c(c(=O)c3ccccc3n2C)c(=O)n1C1CCCCCC1`, the inhibition was 41.5% (active).

With `C=CC[C@H](CC(=O)OC(C)(C)C)C(=O)OC[C@H]1CCCN1C(=O)[C@H](CC=C)CC(=O)N(CCO)Cc1ccccc1`, the inhibition was -15.6%. Take `O=C(COC(=O)COc1ccccc1F)Nc1cccc(S(=O)(=O)N2CCCCC2)c1`: the inhibition was -27.3%.

(Values after PubChem BioAssay AID434989 (The Scripps Research Institute Molecular Screening Center, 2010).)
